Read-out in assay [1]: Thrombomodulin, THBD (gene 7056)
In words: BSK_CASM3C_Thrombomodulin: BioMAP Diversity Plus: CASM3C Assay for Thrombomodulin Biomarker Activity (AID 2283051).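 Also: thrombomodulin protein level measured by ELISA 24 h after dosing.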 The settings on record: primary human coronary artery smooth muscle cells; actives raise or lower the signal.

Read-out in assay [2]: Tissue Factor, F3 (gene 2152)
In words: BSK_CASM3C_TissueFactor: BioMAP Diversity Plus: CASM3C Assay for Tissue Factor Biomarker Activity (AID 2283052).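 Also: cell surface tissue factor protein level read by ELISA.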 The settings on record: primary human coronary artery smooth muscle cells; actives raise or lower the signal.

Read-out in assay [3]: Interferon-gamma inducible Protein 10 (IP10), CXCL10 (gene 3627)
As to the kind of experiment: BSK_hDFCGF_IP10: BioMAP Diversity Plus: hDFCGF Assay for Interferon-gamma inducible Protein 10 (IP10) Biomarker Activity (AID 2283053). The settings on record: primary human foreskin fibroblasts; actives raise or lower the signal. The gist of the method: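 Primary human foreskin fibroblasts exposed to chemicals for 24 h. IP-10 measured by ELISA; changes fitted bidirectionally against DMSO baseline.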

Read-out in assay [4]: Urokinase-type plasminogen activator receptor (uPAR), PLAUR (gene 5329)
As to the kind of experiment: BSK_CASM3C_uPAR: BioMAP Diversity Plus: CASM3C Assay for Urokinase-type plasminogen activator receptor (uPAR) Biomarker Activity (AID 2283054).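 Also: cell-surface uPAR protein level quantified by ELISA.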 The settings on record: primary human coronary artery smooth muscle cells; actives raise or lower the signal.

Read-out in assay [5]: Vascular cell adhesion molecule 1 (VCAM1), VCAM1 (gene 7412)
In words: BSK_CASM3C_VCAM1: BioMAP Diversity Plus: CASM3C Assay for Vascular cell adhesion molecule 1 (VCAM1) Biomarker Activity (AID 2283055).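 Also: VCAM-1 protein level quantified by ELISA on the cells.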 The settings on record: primary human coronary artery smooth muscle cells; actives raise or lower the signal.

Read-out in assay [6]: Collagen III, COL3A1 (gene 1281)
In words: BSK_hDFCGF_CollagenIII: BioMAP Diversity Plus: hDFCGF Assay for Collagen III Biomarker Activity (AID 2283056). The settings on record: primary human foreskin fibroblasts; actives raise or lower the signal. The gist of the method: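 hDFCGF primary human dermal fibroblasts; 24 h chemical exposure; collagen III by ELISA; bidirectional curve fit vs DMSO baseline (gain or loss of signal).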

Read-out in assay [7]: Epidermal growth factor receptor (EGFR), EGFR (gene 1956)
In words: BSK_hDFCGF_EGFR: BioMAP Diversity Plus: hDFCGF Assay for Epidermal growth factor receptor (EGFR) Biomarker Activity (AID 2283057). The settings on record: primary human foreskin fibroblasts; actives raise or lower the signal. The method in brief:
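Primary human foreskin fibroblasts (hDFCGF system), sampled 24 h after dosing; EGFR quantified by ELISA. Bidirectional fit relative to DMSO baseline; SRB total-protein staining in parallel cultures for cytotoxicity.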

Assay [8] can be described thus: BSK_hDFCGF_Proliferation: Cell Proliferation Assessment in the BioMAP Diversity Plus: hDFCGF Assay (AID 2283059).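 Also: curves fitted for both rise and fall of signal versus DMSO baseline.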 The settings on record: primary human foreskin fibroblasts. The method in brief: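 This proliferation readout used SRB total-protein staining of human foreskin fibroblasts […], normalized to DMSO with bidirectional curve fitting.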
Read-out in assay [9]: Macrophage colony-stimulating factor (MCSF), CSF1 (gene 1435)
In words: BSK_hDFCGF_MCSF: BioMAP Diversity Plus: hDFCGF Assay for Macrophage colony-stimulating factor (MCSF) Biomarker Activity (AID 2283060). The settings on record: primary human foreskin fibroblasts; actives raise or lower the signal. The gist of the method: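 ELISA read-out of M-CSF in human dermal foreskin fibroblast cultures, 24 h after chemical dosing; gain or loss of signal fitted bidirectionally relative to DMSO baseline.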

Assay [10] in a line: BSK_hDFCGF_SRB: Viability Assessment in the BioMAP Diversity Plus: hDFCGF Assay (AID 2283061).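 Also: cells exposed to compound for 24 h before the read.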 The settings on record: primary human foreskin fibroblasts. The method in brief: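 Primary human foreskin fibroblasts; 24 h post-dose; fixed 10% TCA, stained 0.1% SRB, A560 read; total protein as overt cytotoxicity measure; curves fit bidirectionally vs DMSO control.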
Read-out in assay [11]: Monokine induced gamma interferon (MIG), CXCL9 (gene 4283)
In words: BSK_hDFCGF_MIG: BioMAP Diversity Plus: hDFCGF Assay for Monokine induced gamma interferon (MIG) Biomarker Activity (AID 2283063). The settings on record: primary human foreskin fibroblasts; actives raise or lower the signal. The method in brief: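 Fibroblasts (human foreskin, primary) dosed, 24 h, MIG by ELISA; fit bidirectional vs DMSO.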

Read-out in assay [12]: Vascular cell adhesion molecule 1 (VCAM1), VCAM1 (gene 7412)
As to the kind of experiment: BSK_hDFCGF_VCAM1: BioMAP Diversity Plus: hDFCGF Assay for Vascular cell adhesion molecule 1 (VCAM1) Biomarker Activity (AID 2283065). The settings on record: primary human foreskin fibroblasts; actives raise or lower the signal. The gist of the method:
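ELISA read-out of VCAM-1 on human skin fibroblasts, 24 h post-dose; gain or loss of signal fitted bidirectionally against DMSO baseline.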

Read-out in assay [13]: Plasminogen activator inhibitor-1 (PAI1), SERPINE1 (gene 5054)
In words: BSK_hDFCGF_PAI1: BioMAP Diversity Plus: hDFCGF Assay for Plasminogen activator inhibitor-1 (PAI1) Biomarker Activity (AID 2283066). The settings on record: primary human foreskin fibroblasts; actives raise or lower the signal. The gist of the method:
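Human foreskin fibroblast primary cells, 24 h chemical exposure; PAI-1 measured by ELISA. Bidirectional fitting relative to DMSO; parallel cultures stained with SRB for total protein to flag overt cytotoxicity.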

Read-out in assay [14]: Intercellular Adhesion Molecule 1 (ICAM1), ICAM1 (gene 3383)
As to the kind of experiment: BSK_KF3CT_ICAM1: BioMAP Diversity Plus: KF3CT Assay for Intercellular Adhesion Molecule 1 (ICAM1) Biomarker Activity (AID 2283067). The settings on record: primary human keratinocytes with fibroblasts; actives raise or lower the signal. The method in brief: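 ELISA readout of ICAM-1; KF3CT human skin co-culture (keratinocytes + foreskin fibroblasts), 24 h post-dose; gain/loss fit vs DMSO baseline.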

Read-out in assay [15]: Interferon-gamma inducible Protein 10 (IP10), CXCL10 (gene 3627)
As to the kind of experiment: BSK_KF3CT_IP10: BioMAP Diversity Plus: KF3CT Assay for Interferon-gamma inducible Protein 10 (IP10) Biomarker Activity (AID 2283068). The settings on record: primary human keratinocytes with fibroblasts; actives raise or lower the signal. The method in brief:
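Signal is secreted/surface IP-10 by ELISA in a human primary skin co-culture of keratinocytes and foreskin fibroblasts, taken 24 h post-dosing; DMSO served as negative control.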

A short description of assay [16]: BSK_KF3CT_SRB: Viability Assessment in the BioMAP Diversity Plus: KF3CT Assay (AID 2283069).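 Also: total protein by sulforhodamine B staining as a cytotoxicity measure; read 24 h after compound addition.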 The settings on record: primary human keratinocytes with fibroblasts. The method in brief:
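Human primary keratinocyte plus foreskin fibroblast co-culture exposed to chemicals for 24 h. Total protein measured by 0.1% sulforhodamine B staining after 10% TCA fixation, read at 560 nm; bidirectional fitting versus DMSO baseline.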

Read-out in assay [17]: Interleukin-1 alpha (IL1a), IL1A (gene 3552)
As to the kind of experiment: BSK_KF3CT_IL1a: BioMAP Diversity Plus: KF3CT Assay for Interleukin-1 alpha (IL1a) Biomarker Activity (AID 2283070). The settings on record: primary human keratinocytes with fibroblasts; actives raise or lower the signal. The method in brief: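 Human keratinocyte plus foreskin fibroblast primary co-culture, sampled 24 h after chemical dosing. IL-1a measured by ELISA; responses fitted bidirectionally against DMSO baseline (negative control), so gain or loss of signal both count.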

Read-out in assay [18]: TIMP metallopeptidase inhibitor 1 (TIMP1), TIMP1 (gene 7076)
In words: BSK_hDFCGF_TIMP1: BioMAP Diversity Plus: hDFCGF Assay for TIMP metallopeptidase inhibitor 1 (TIMP1) Biomarker Activity (AID 2283062). The settings on record: primary human foreskin fibroblasts; actives raise or lower the signal. The method in brief:
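ELISA readout of TIMP-1 from human dermal foreskin fibroblast cultures 24 h post-dosing. Curves were fitted in both directions against DMSO baseline, with SRB total-protein staining in parallel cultures as a cytotoxicity check.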

Read-out in assay [19]: Matrix Metallopeptidase 1 (MMP1), MMP1 (gene 4312)
In words: BSK_hDFCGF_MMP1: BioMAP Diversity Plus: hDFCGF Assay for Matrix Metallopeptidase 1 (MMP1) Biomarker Activity (AID 2283064). The settings on record: primary human foreskin fibroblasts; actives raise or lower the signal. The gist of the method: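 Primary human foreskin fibroblasts in the hDFCGF system were dosed with test chemical, and MMP1 was measured by ELISA 24 h later. Values come from bidirectional curve fitting against the DMSO baseline.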

Activity calls are given as the source filed them. The calls were made as follows: active = hit-call score of the fitted dose curve at least 0.9, where 1 is the maximum; inactive = score below 0.9.

The values below come from PubChem BioAssay (EPA / NIEHS).

For orientation: AC50 means the midpoint of the concentration-response curve, whichever way the signal moves.

With `COc1ccc(C(=CC(=O)N2CCOCC2)c2ccc(Cl)cc2)cc1OC`, the outcome in assay [1], in assay [2], in [3], in [4], in assay [6] and in [7] was inactive. The result in [8], in assay [9], in assay [10], in [11], in [12] and in assay [14] was inactive. Further, the result in assay [15], in [16] and in assay [17] was inactive. The AC50 in assay [5] was 7.56 µM (active); in [13] it was 7.96 µM (active).
For the molecule `CC(=NC#N)N(C)Cc1ccc(Cl)nc1`, the result in assay [1], in assay [2], in assay [3], in assay [4], in assay [5] and in [6] was inactive. Besides, the result in assay [7], in assay [8], in assay [9], in assay [10], in assay [18] and in assay [11] was inactive. The outcome in assay [12], in assay [13], in [14], in [15], in assay [16] and in [17] was inactive.
As for `CCc1cnc(C2=NC(C)(C(C)C)C(=O)N2)c(C(=O)O)c1` (centres undefined), the result in assay [1], in assay [2], in assay [3], in assay [4], in assay [5] and in [6] was inactive. The result in [7], in assay [8], in [9], in assay [10], in assay [11] and in [19] was inactive. The result in assay [12], in assay [13], in [14], in assay [15], in assay [16] and in assay [17] was inactive.
On to `CCCSP(=O)(OCC)SCCC`, for which the outcome in assay [1], in [2], in [3], in assay [4], in assay [5] and in assay [6] was inactive. For the same molecule, the result in [7], in assay [8], in assay [9], in assay [10], in assay [18] and in assay [11] was inactive. In addition, the result in assay [12], in [13], in [14], in [15], in [16] and in [17] was inactive.
Take `CSc1nnc(C(C)(C)C)c(=O)n1N`: the outcome in assay [1], in [2], in assay [5], in [7], in [8] and in assay [9] was inactive. For the same molecule, the result in assay [10], in [11], in assay [19], in [12], in assay [13] and in assay [14] was inactive. Moreover, the outcome in [15], in assay [16] and in assay [17] was inactive. For the same molecule, the results for the AC50 in assay [3], in assay [4] and in assay [6] were 12.7 µM (active), 1.32 µM (active) and 3.97 µM (active), respectively.
